# Bioassay records from PubChem.
# FAS-TE inh – inhibitors of human fatty acid synthase thioesterase domain | 360,000 compounds, 0.67% hits | inhibition, % at 15 µM | AID 602261 | recombinant FAS-TE, OMFH fluorogenic substrate, fluorescence endpoint | P49327;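 active = compounds whose normalised, plate-corrected inhibition of enzyme fluorescence in the single-dose primary screen is 50% or more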;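 note: 0% = DMSO with enzyme and 100% = substrate without enzyme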
# p-CIP stab down – compounds decreasing mouse p/CIP protein stability | Q05BA5 | F442A p/CIP-EGFP cells, EGFP fluorescence, 16 h | decrease of EGFP signal, % at 10 µM | 290,000 compounds, 0.01% hits | AID 1984;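 active = EGFP signal decrease of at least 30% at 10 µM or well 3 SD below plate mean, unless failing retest; inactive = the rest, including hits failing retest or dose response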
# NR3A LBD binder – modulators (binders) of human NR3A ligand-binding domain; AID 1259313; NR3A LBD differential scanning fluorimetry, Tm shift; 0% = protein alone, 100% = glycine-bound protein; Tm shift relative to glycine control, % at 25 µM; 340,000 compounds, 2.5% hits;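 active = melting temperature shift of at least 10% of the positive control shift, at one fixed dose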
# MIN6 prolif – MIN6 beta-cell proliferation induction. MIN6 cells proliferation, ATPlite luminescence, 48 h; cells starved in 0.2% serum; 100% = growth in 10% serum. proliferation, % at 10 µM. 330,000 compounds, 0.29% hits. AID 2380;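 active = compounds whose signal lies at least 3.5 SD above the mean of all wells on their plate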;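 note: 0% = DMSO-treated cells in low-serum medium and 100% = 10% serum control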
# MPTP block – blocks calcium-induced mitochondrial swelling; isolated mouse mitochondria, Ca2+ swelling absorbance, 30 min; inhibition, % at 10 µM; 360,000 compounds, 1.4% hits;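 active = inhibition of 50% or more, scaled per plate between neutral and stimulator controls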;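 note: 0% = DMSO wells given calcium and 100% = 1 mM EGTA wells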
# MPTP counter – membrane potential counter-screen of mitochondrial pore inhibitors | 5,000 compounds, 78% hits | inhibition, % at 10 µM | shares compounds with MPTP block | isolated mitochondria, Rhodamine 123 fluorescence; in the data active = inhibition above about 22%;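 note: 0% = DMSO vehicle and 100% = positive control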
# MPTP abs DR – MPTP inhibition, dose response swelling confirmation; shares compounds with MPTP block; isolated mitochondria swelling, absorbance; IC50, µM; 780 compounds, 58% hits; in the data active = IC50 below about 20 µM
# MPTP cs DR – active in counter-screen for permeability transition pore inhibitors; shares compounds with MPTP block; isolated mitochondria counterscreen, fluorescence read-out; IC50, µM; 780 compounds, 49% hits; in the data active = IC50 below about 80 µM
# An asterisk follows results filed as active; nt = not tested or not shown. The list is not random: actives were taken first. Their share in the collection is about 4.1%.
SMILES,FAS-TE inh,p-CIP stab down,NR3A LBD binder,MIN6 prolif,MPTP block,MPTP counter,others
Cc1nc(NS(=O)(=O)c2ccc(Cl)s2)c2c3c(sc2n1)CCCC3,4.9,1.3,0.6,-5.6,84.4*,76.6*,
O=C(/C=C/c1cc([N+](=O)[O-])ccc1OC(F)F)Nc1cccc(OC(F)F)c1,18.7,-3.5,13.2*,-0.1,99.1*,71.8*,
COCC1CCN(C(=O)c2cc(COc3ccc4ncccc4c3)on2)CC1,-3.2,-12.3,1.0,-6.4,74.0*,80.6*,
Cc1ccc(C2CC2C(=O)NNC(=S)Nc2ccc(Cl)cc2)cc1 (stereo not given),2.6,14.2,11.7*,-0.9,52.6*,72.7*,
O=C(O)c1ccccc1-c1ccc([N+](=O)[O-])cc1Cl,-4.6,nt,nt,nt,-0.3,nt,
COC(=O)C1CCCCN1C(=O)c1cc(COc2cccc3cnccc23)on1 (stereo not given),5.8,-12.9,nt,-6.8,92.9*,99.7*,
CCNC(=O)C1(C)CCN(C(=O)c2cccc(OC(C)=O)c2C)C1 (stereo not given),-6.8,nt,nt,nt,-2.4,nt,
Cc1nc2ccccn2c1-c1ccnn1S(=O)(=O)c1ccc(F)cc1,-2.6,-0.4,0.4,-2.2,78.6*,48.3*,
CN1CCN(NC(=O)c2cc(-c3ccc(Br)s3)nc3ccccc23)CC1,2.0,-4.9,-0.3,-3.8,82.1*,-17.4,MPTP abs DR=15.1*;MPTP cs DR=>80
COc1ccc(Cl)c(N2CCN(CCCNC(=O)Nc3ccc(C)cc3)CC2)c1,-1.6,-9.1,1.8,-3.5,80.3*,-9.5,MPTP abs DR=9.41*;MPTP cs DR=36.5*
O=C(O)[C@]1(S(=O)(=O)c2ccccc2)C[C@@H]2ON=C(c3cccc(Br)c3)[C@@H]2C1,-10.4,2.4,-0.6,-5.9,1.2,nt,
CCCCN1C(=N)N([C@@H](C)CN2CCC[C@H]2CN2C(N)=NC[C@H]2CC(C)C)C[C@H]1Cc1ccccc1,-13.2,nt,-0.8,-2.5,67.1*,0.8,MPTP abs DR=9.03*;MPTP cs DR=>80
CCOC(=O)c1ccc(NC(=O)Nc2ncc(Cl)cc2Cl)cc1,nt,4.4,nt,-1.3,nt,nt,
Cc1cc(N(C(=O)c2ccco2)C(C(=O)NC2CCCCC2)c2ccccc2)ccc1-n1cnnn1 (stereo not given),5.7,0.1,-11.9,-1.6,-0.7,nt,
COc1ccc(NC(=O)c2ccc(CN3CCN(c4ccccc4)CC3)cc2)cc1,4.5,0.3,-21.6,-0.9,1.9,nt,
Clc1ccc(C(c2ccccc2)N2CCNCC2)cc1 (stereo not given),-15.8,6.6,0.5,-5.1,79.9*,-12.1,MPTP abs DR=6.69*;MPTP cs DR=>80
CC1CCCN(S(=O)(=O)c2ccc(NC(=O)CN3CCCCC3)cc2)C1 (stereo not given),-3.4,-0.6,0.7,-1.9,0.0,nt,
CC(=O)c1ccc(NC(=S)N2CCC(Cc3ccccc3)CC2)cc1,26.5,-8.0,-1.3,-2.9,61.4*,43.5*,
CCN1CCN(c2nc(N)c([N+](=O)[O-])c(Nc3cccc(C)c3)n2)CC1,2.2,-17.3,8.4,-4.6,0.1,nt,
Fc1ccc(CNC(=S)NCc2ccccc2)cc1,0.7,6.4,-1.6,0.1,1.7,nt,
Cc1ccc(-c2cccc(CN3CCN(C4CCN(C(C)C)CC4)C(CCO)C3)c2)o1 (stereo not given),-10.4,17.7,-10.0,-4.3,0.4,nt,
N#Cc1c(Cl)nc(N/N=C/c2ccccc2)c(Cl)c1Cl,-10.2,-13.1,-1.5,-2.8,0.2,nt,
Oc1ccc(C[C@H]2CNC(=S)N2C[C@H]2CCCN2C[C@H](Cc2ccccc2)N2C[C@H](Cc3ccccc3)N(CC3CCCCC3)C2=S)cc1,-83.5,nt,nt,nt,0.3,nt,
Cc1ccccc1-c1csc(C(O)c2ccccc2)n1 (stereo not given),-0.6,nt,nt,nt,0.2,nt,
CCOC(=O)CC1CCCCN1C(=O)c1cc(COc2cccc3cnccc23)on1 (stereo not given),2.8,-22.1,-0.4,-8.0,102.0*,111.9*,
O=C(NCc1ccc2c(c1)OCO2)c1cccc(S(=O)(=O)N2CCCC2)c1,1.7,-11.4,-3.3,-1.2,1.0,nt,
Cc1cc(C)c2nc(NC(=O)c3ccc([N+](=O)[O-])o3)sc2c1,3.4,-18.5,-1.0,-1.9,3.0,nt,
O=C(c1ccc(S(=O)(=O)c2ccccc2Cl)c([N+](=O)[O-])c1)N1CCCCCC1,-0.8,-2.3,11.7*,-3.5,79.1*,49.2*,
